Assay results: PubChem BioAssay (Tox21)
Results filed as inconclusive are left out. Calls of active or inactive are those of the source. Unless noted, calls follow the shape of the dose curve; as a rule, active = well fitted curve in the direction sought with a large enough effect in the repeat runs; inconclusive = weak or mixed curves; inactive = no such curve, though single readings can be large; an effect the other way counts as inactive or inconclusive.

What was measured:
[1] = A CellTox Green Cytotoxicity Assay to monitor cytotoxicity in HEK293 cells - 16 hour (AID 1224888); also: nearly all actives have a fitted effect of over 35% in size
Outline: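 Read-out: fluorescence of a cell-impermeant cyanine dye staining DNA of dead cells, proportional to cytotoxicity. HEK293, 600 cells/well with reagent, compound (23 nL DMSO) added after 5 h; reads at 0, 8, 16, 24, 32, 40 h.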

[2] = qHTS RealTime-Glo MT Cell Viability Assay in HepG2 cells - 0 hour (AID 1224889); also: nearly all actives have a fitted effect of over 50% in size
Outline: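 HepG2 cells were seeded at 600 cells/well together with NanoLuc luciferase and a cell-permeant prosubstrate, preincubated 5 h at 37 C/5% CO2, then pin-dosed with compounds in DMSO. Nonlytic luminescence from viable cells was read at each time point.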

[3] = A CellTox Green Cytotoxicity Assay to monitor cytotoxicity in HepG2 cells - 8 hour (AID 1224890); also: nearly all actives have a fitted effect of over 45% in size
Outline: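 HepG2, 600 cells/well premixed w/ CellTox Green; 5 h settle, 37 C/5% CO2; pintool cpd add (DMSO); 37 C, 40 h; fluorescence read at 0, 8, 16, 24, 32, 40 h.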

[4] = qHTS assay to identify small molecule antagonists of the estrogen receptor alpha (ER-alpha) signaling pathway using the BG1 cell line in the presence of 0.1 nM 17-beta-estradiol - cell viability counter screen (AID 1259241); also: nearly all actives have a fitted effect of over 40% in size
Outline: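 CellTiter-Fluor read (30 min, 37C) on ER-alpha/ERE-luc VM7Luc4E2 cells; 22 hr compound treatment; agonist 0.1 nM E2 final; same-well multiplex.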

[5] = qHTS assay to identify small molecule antagonists of the androgen receptor (AR) signaling pathway using the MDA cell line in the presence of 0.5 nM R1881 - cell viability counter screen (AID 1259242); also: nearly all actives have a fitted effect of over 45% in size
Outline: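 Live-cell protease fluorescence, CellTiter-Fluor, 30 min at 37C. Cells: MDA-kb2, 3,000/well, preincubated 5 hr. Compounds plus 0.5 nM R1881 final, 16 hr, 37C, 0% CO2.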

[6] = qHTS assay to identify small molecule HDAC inhibitors - cell viability counter screen (AID 1259365); also: series mostly up to about 92 µM; nearly all actives have a fitted effect of over 50% in size
Outline: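 To flag cytotoxic hits, 1,500 wild-type HCT-116 cells per well, plated the day before, receive test compounds for 2hr at 37 C before CellTiter-Glo reagent and a luminescence read.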

[7] = qHTS assay to identify small molecule agonists of the sonic hedgehog signaling (Shh) pathway - cell viability counter screen (AID 1259366); also: nearly all actives have a fitted effect of over 50% in size
Outline: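 Fluorescence from CellTiter-Fluor reports live cells in this counter screen. NIH/3T3-derived Gli1-Luc reporter cells receive test compounds for 24hr at 37C; reagent goes in at 23hr.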

[8] = qHTS assay to identify small molecule antagonists of the sonic hedgehog signaling (Shh) pathway - cell viability counter screen (AID 1259367); also: nearly all actives have a fitted effect of over 55% in size
Outline: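 Tox21 library chemicals were tested on a Gli1-Luc NIH/3T3 clone (2,000 cells/well) stimulated by conditioned medium; viability was quantified as fluorescence from CellTiter-Fluor reagent added at 23 hr.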

[9] = qHTS assay to identify small molecule antagonists of the sonic hedgehog signaling (Shh) pathway (AID 1259369; calls by dose curve; also: nearly all actives have a fitted effect of over 45% in size)
Outline: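 Luminescence readout: firefly Luc under Gli1 response element in 3T3Gli1-Luc cells (NIH/3T3 clone). Antagonist mode, stimulation by conditioned medium; compound exposure 24hr at 37 C, 5% CO2.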

[10] = qHTS assay to identify small molecule agonists of the androgen receptor (AR) signaling pathway in the presence of an antagonist - cell viability counter screen (AID 1259379);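 also: MDA-kb2 human breast cancer cells carrying an MMTV luciferase reporter; series mostly up to about 92 µM; nearly all actives have a fitted effect of over 25% in size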
Outline: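 Viability counter screen: CellTiter-Fluor fluorescence, measured in the same wells as the luciferase read-out. MDA-kb2 cells, 3,000/well, with nilutamide at 3.0uM final and compounds at 15 concentrations, 16 hr at 37C, 0% CO2.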

[11] = qHTS assay to identify small molecule agonists of the estrogen receptor beta (ER-beta) signaling pathway - cell viability counter screen (AID 1259380); also: nearly all actives have a fitted effect of over 30% in size
Outline: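 Luminescence read-out (CellTiter-Glo, 30 min, room temp) taken in the same wells as the beta-lactamase reporter assay; ER-beta-UAS-bla HEK293T cells exposed to DMSO-dissolved compounds for 16 hr at 37C in 2% charcoal-stripped FBS medium.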

[12] = qHTS assay to identify small molecule antagonists of the estrogen receptor beta (ER-beta) signaling pathway - cell viability counter screen (AID 1259382); also: series mostly up to about 92 µM; nearly all actives have a fitted effect of over 55% in size
Outline: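 Luminescent ATP read-out (CellTiter-Glo, 30 min, RT) taken in the same wells as the bla reporter assay. HEK293T ER-beta-UAS-bla cells in 2% charcoal-stripped FBS were exposed to compounds with 1nM E2 for 16 hr at 37C.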

[13] = qHTS assay to identify small molecule HDAC inhibitors (AID 1259364); also: potency is read from the fitted curve at half-maximal effect;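 also: wild-type HCT-116 cells with endogenous class I/II HDAC activity; nearly all actives have a fitted effect of over 45% in size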; as to activity change, negative = inhibition: top concentration of the series differs between compounds
Outline: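 HCT-116 (wild type), 1,500 cells/well, overnight; compound 2 hr 37C 5% CO2; HDAC-Glo I/II reagent 30 min RT; luminescence readout.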

[14] = qHTS assay to identify small molecule agonists of the sonic hedgehog signaling (Shh) pathway (AID 1259368; calls by dose curve;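 also: NIH/3T3-derived 3T3Gli1-Luc cells carrying a stable Gli1-driven firefly luciferase reporter; series mostly up to about 92 µM; nearly all actives have a fitted effect of over 15% in size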)
Outline: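 Read-out: firefly luciferase luminescence from a Gli1 response element reporter stably integrated in NIH/3T3-derived 3T3Gli1-Luc cells, measured 30 min at room temperature after reagent addition. Compound exposure lasted 24 hr at 37 C, 5% CO2.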

[15] = molecular target: Estrogen receptor beta (Homo sapiens) (UniProt Q92731); experiment: qHTS assay to identify small molecule agonists of the estrogen receptor beta (ER-beta) signaling pathway (AID 1259377; active = well fitted activation curve with a large enough effect in the signal ratio in the repeat runs, not every such curve was filed as active; the % refers to the signal ratio)
Sequence of Estrogen receptor beta (Homo sapiens) (Q92731 whole entry, looked up): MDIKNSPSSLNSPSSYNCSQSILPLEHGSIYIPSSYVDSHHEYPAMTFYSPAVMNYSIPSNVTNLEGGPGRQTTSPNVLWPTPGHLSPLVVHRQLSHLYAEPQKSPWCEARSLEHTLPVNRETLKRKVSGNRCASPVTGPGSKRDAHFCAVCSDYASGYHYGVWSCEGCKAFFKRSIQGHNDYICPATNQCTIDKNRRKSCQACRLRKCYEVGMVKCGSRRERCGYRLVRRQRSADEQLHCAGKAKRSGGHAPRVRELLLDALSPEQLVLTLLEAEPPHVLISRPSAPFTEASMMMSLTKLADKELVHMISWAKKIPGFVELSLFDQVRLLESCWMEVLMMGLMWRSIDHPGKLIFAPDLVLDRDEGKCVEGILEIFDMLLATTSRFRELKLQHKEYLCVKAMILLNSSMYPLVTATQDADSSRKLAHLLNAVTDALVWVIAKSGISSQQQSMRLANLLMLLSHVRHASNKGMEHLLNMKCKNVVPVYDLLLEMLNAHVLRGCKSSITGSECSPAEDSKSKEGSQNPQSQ
Outline: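 Screening used GripTite ER-beta-UAS-bla cells held in 2% charcoal-stripped FBS medium. After overnight (16 hr) compound incubation at 37C, beta-lactamase activity was detected with a FRET substrate by fluorescence.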

[16] = molecular target: Estrogen receptor beta (Homo sapiens) (UniProt Q92731); experiment: qHTS assay to identify small molecule antagonists of the estrogen receptor beta (ER-beta) signaling pathway (AID 1259378; active = well fitted inhibition curve with a large enough effect in the signal ratio in the repeat runs, not every such curve was filed as active; the % refers to the signal ratio)
Outline: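 ER-beta-UAS-bla HEK293T cells in 2% charcoal-stripped FBS medium treated with compound plus 1nM final 17-beta-estradiol for 16 hr at 37C. Beta-lactamase reporter read by FRET substrate fluorescence after 2 hours at room temperature.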

[17] = molecular target: Estrogen receptor (Homo sapiens) (UniProt P03372); experiment: qHTS assay to identify small molecule antagonists of the estrogen receptor alpha (ER-alpha) signaling pathway using the BG1 cell line in the presence of 0.1 nM 17-beta-estradiol (AID 1259244); also: nearly all actives have a fitted effect of over 50% in size
Sequence of Estrogen receptor (Homo sapiens) (P03372 whole entry, looked up): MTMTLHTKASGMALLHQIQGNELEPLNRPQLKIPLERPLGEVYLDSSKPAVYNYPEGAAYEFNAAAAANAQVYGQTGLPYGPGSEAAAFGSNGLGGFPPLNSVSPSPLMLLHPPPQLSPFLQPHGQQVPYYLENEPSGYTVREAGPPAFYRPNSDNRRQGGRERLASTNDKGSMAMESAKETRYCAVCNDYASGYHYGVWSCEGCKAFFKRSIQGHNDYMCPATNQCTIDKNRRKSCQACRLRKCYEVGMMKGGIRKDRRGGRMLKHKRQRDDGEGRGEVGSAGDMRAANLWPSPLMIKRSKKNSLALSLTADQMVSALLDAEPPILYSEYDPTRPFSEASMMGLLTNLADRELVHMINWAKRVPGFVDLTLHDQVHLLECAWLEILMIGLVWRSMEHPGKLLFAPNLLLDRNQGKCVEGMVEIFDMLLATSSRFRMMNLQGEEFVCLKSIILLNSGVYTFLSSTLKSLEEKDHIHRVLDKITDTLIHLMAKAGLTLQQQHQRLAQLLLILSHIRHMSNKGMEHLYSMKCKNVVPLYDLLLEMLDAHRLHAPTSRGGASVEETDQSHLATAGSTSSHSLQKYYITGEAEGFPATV
Outline: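 Luminescence after ONE-Glo (30 min, room temperature) measured ERE-luciferase activity in VM7Luc4E2 cells treated 22 h with compound and 0.1 nM final 17beta-estradiol as stimulator.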

[18] = qHTS assay to identify small molecule phospholipidosis (PLD) inducers (AID 1259344; active = well fitted curve in the direction sought with a large enough effect; an effect the other way counts as inactive or inconclusive)
Outline: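 Image-based: LipidTOX Red pit count/intensity per well and per cell; HepG2, 24 h compound at 37 C, PFA fixation, Hoechst counterstain.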

[19] = molecular target: Androgen receptor (Homo sapiens) (UniProt P10275); experiment: qHTS assay to identify small molecule antagonists of the androgen receptor (AR) signaling pathway using the MDA cell line in the presence of 0.5 nM R1881 (AID 1259243); also: nearly all actives have a fitted effect of over 50% in size
Sequence of Androgen receptor (Homo sapiens) (P10275 whole entry, looked up): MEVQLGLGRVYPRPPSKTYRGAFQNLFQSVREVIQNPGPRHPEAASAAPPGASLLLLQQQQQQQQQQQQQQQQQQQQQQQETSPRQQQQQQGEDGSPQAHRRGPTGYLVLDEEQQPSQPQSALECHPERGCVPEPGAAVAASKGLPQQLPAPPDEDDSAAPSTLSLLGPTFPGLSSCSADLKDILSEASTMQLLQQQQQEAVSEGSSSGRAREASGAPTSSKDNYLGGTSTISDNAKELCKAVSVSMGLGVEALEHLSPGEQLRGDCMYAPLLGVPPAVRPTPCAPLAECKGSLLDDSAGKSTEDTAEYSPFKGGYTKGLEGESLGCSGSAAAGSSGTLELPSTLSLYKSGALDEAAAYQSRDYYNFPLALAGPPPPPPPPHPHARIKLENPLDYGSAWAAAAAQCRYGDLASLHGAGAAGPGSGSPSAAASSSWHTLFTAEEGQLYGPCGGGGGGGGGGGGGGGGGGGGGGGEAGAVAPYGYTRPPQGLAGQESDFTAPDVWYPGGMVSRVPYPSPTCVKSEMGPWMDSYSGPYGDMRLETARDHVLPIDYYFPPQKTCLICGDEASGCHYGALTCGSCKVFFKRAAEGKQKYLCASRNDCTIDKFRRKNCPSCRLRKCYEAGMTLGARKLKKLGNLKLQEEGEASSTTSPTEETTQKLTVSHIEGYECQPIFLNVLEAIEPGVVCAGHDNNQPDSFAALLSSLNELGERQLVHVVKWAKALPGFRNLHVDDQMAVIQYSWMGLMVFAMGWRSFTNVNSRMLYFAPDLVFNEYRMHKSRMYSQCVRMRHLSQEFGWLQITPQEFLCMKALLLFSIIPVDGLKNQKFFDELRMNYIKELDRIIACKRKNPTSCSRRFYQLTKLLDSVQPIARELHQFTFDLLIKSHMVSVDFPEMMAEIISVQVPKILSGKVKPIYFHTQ
Outline: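 MDA-kb2, MMTV-luc (AR/GR elements); 3,000 cells/well; cpd + 0.5 nM R1881 final; 16 hr 37C, 0% CO2; ONE-Glo 30 min RT; luminescence.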

[20] = molecular target: Androgen receptor (Homo sapiens) (UniProt P10275); experiment: qHTS assay to identify small molecule agonists of the androgen receptor (AR) signaling pathway in the presence of an antagonist (AID 1259381; calls by dose curve; also: nearly all actives have a fitted effect of over 15% in size)
Outline: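 Luciferase read-out (ONE-Glo, 30min room temperature) in MDA-kb2 MMTV-reporter cells; agonist mode run in presence of AR antagonist nilutamide, 3.0uM final. Compounds tested as 15-point series, 16hr exposure at 37C, 0% CO2.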
% is scaled to controls: 0 for no effect and ±100 for the full control effect.

CC(C)CCOC(=O)c1ccccc1
inactive: Potency [1] | Potency [2] | Potency [3] | outcome [4] | outcome [5] | outcome [6] | outcome [7] | outcome [8] | Potency [9] | outcome [10] | outcome [11] | outcome [12]

Cc1ccc(C)c([N+](=O)[O-])c1
inactive: Potency [1] | Potency [2] | Potency [3] | outcome [4] | outcome [5] | Potency [13] | outcome [6] | outcome [8] | outcome [14] | Potency [9] | Potency [15] | Potency [16] | outcome [10] | outcome [11] | outcome [12]

CCOC(CN1CCN(CC(C)C(=O)c2ccccc2)CC1)c1ccccc1 (stereo not drawn)
inactive: activity change [1] -4.55% [at 15.8 µM, active compounds read high] | activity change, negative = cytotoxicity [2] 0.232% [at 15.8 µM] | cytotoxicity increase [3] -9.59% [at 15.8 µM] | activity change, negative = cytotoxicity [4] -7.75% [at 19 µM] | viability change, negative = cytotoxic [5] -2.37% [at 19 µM] | activity change, negative = inhibition [13] 1.54% [at 19 µM] | activity change, negative = cytotoxicity [6] -3.08% [at 19 µM] | viability change, negative = cytotoxic [7] -6.98% [at 19 µM] | viability change, negative = cytotoxic [8] -0.0061% [at 19 µM] | activity change [14] 0.16% [at 18.9 µM] | activity change, negative = inhibition [9] -3.93% [at 19 µM] | activity change, negative = cytotoxicity [10] -6.08% [at 19 µM] | activity change, negative = cytotoxicity [11] -10.4% [at 19 µM] | activity change, negative = cytotoxicity [12] -10.1% [at 19 µM]

C=CCCCCCCCC
inactive: Potency [1] | Potency [2] | Potency [3] | outcome [4] | outcome [5] | Potency [13] | outcome [7] | outcome [8] | outcome [14] | Potency [9] | outcome [10] | outcome [12]

Cn1nnc2c(C(N)=O)ncn2c1=O
inactive: Potency [1] | Potency [2] | Potency [3] | outcome [4] | outcome [17] | outcome [18] | outcome [6] | outcome [7] | outcome [8] | outcome [14] | Potency [9] | Potency [15] | Potency [16]

CC(C)Nc1ccccc1
inactive: Potency [1] | Potency [2] | Potency [3] | outcome [4] | outcome [17] | Potency [13] | outcome [6] | outcome [7] | outcome [8] | outcome [14] | Potency [9] | Potency [15] | Potency [16] | outcome [10] | outcome [11]

CN(C)CCCO[C@@H]1[C@H]2OC(C)(C)O[C@H]2O[C@@H]1C(O)CO (stereo partly drawn)
inactive: Potency [1] | Potency [2] | Potency [3] | outcome [4] | outcome [17] | outcome [18] | Potency [13] | outcome [7] | outcome [8] | Potency [9] | outcome [10] | outcome [11] | outcome [12]

CCCCCCCCCOC(=O)c1ccccc1C(=O)OCCCCCCCCC
inactive: Potency [1] | Potency [2] | Potency [3] | outcome [4] | Potency [19] | outcome [17] | outcome [6] | outcome [7] | outcome [14] | Potency [9] | Potency [15] | Potency [16] | outcome [10] | outcome [20]

ONc1ccccc1
inactive: Potency [1] | Potency [2] | Potency [3] | outcome [4] | outcome [17] | outcome [6] | outcome [7] | outcome [8] | outcome [14] | Potency [9] | outcome [10] | outcome [12]
active: Potency [13] 27 µM

O=C(Cl)c1ccccc1[N+](=O)[O-]
inactive: Potency [1] | Potency [2] | Potency [3] | outcome [4] | Potency [19] | Potency [13] | outcome [6] | outcome [7] | outcome [8] | outcome [14] | Potency [9] | Potency [15] | Potency [16] | outcome [10] | outcome [11] | outcome [20] | outcome [12]

CC(S)C(C)S (stereo not drawn)
inactive: Potency [1] | Potency [2] | Potency [3] | outcome [4] | Potency [19] | outcome [17] | Potency [13] | outcome [6] | outcome [7] | outcome [8] | outcome [14] | Potency [9] | Potency [15] | Potency [16] | outcome [11] | outcome [20]

COS(=O)(=O)O
inactive: Potency [1] | Potency [2] | Potency [3] | outcome [4] | outcome [5] | outcome [6] | outcome [7] | outcome [8] | Potency [9] | Potency [15] | Potency [16] | outcome [10] | outcome [11] | outcome [12]

CCCCCCCCCCCCCBr
inactive: Potency [1] | Potency [2] | Potency [3] | outcome [4] | outcome [5] | Potency [13] | outcome [6] | outcome [7] | outcome [8] | outcome [14] | Potency [9] | outcome [10] | outcome [11] | outcome [12]

CC(=O)OC(C)=O
inactive: Potency [1] | Potency [2] | Potency [3] | outcome [4] | outcome [5] | outcome [6] | outcome [7] | outcome [8] | outcome [14] | Potency [9] | outcome [10] | outcome [11]

CCCC(=O)Nc1ccc(OCC(O)CNC(C)C)c(C(C)=O)c1 (stereo not drawn)
inactive: Potency [1] | Potency [2] | Potency [3] | outcome [4] | outcome [17] | outcome [18] | Potency [13] | outcome [6] | outcome [8] | outcome [14] | Potency [9] | Potency [15] | Potency [16] | outcome [11] | outcome [12]

C=CC(=O)CCCCC
inactive: Potency [1] | Potency [2] | Potency [3] | outcome [4] | outcome [5] | Potency [13] | outcome [6] | outcome [7] | outcome [8] | outcome [14] | Potency [9] | outcome [10] | outcome [11] | outcome [12]

OCC1(CO)COCOC1
inactive: Potency [1] | Potency [2] | Potency [3] | outcome [4] | outcome [5] | Potency [13] | outcome [6] | outcome [7] | outcome [14] | Potency [9] | Potency [15] | Potency [16] | outcome [10] | outcome [11] | outcome [12]
